# Giardia FBPA inh: qHTS Assay for Inhibitors of Fructose-1,6-bisphosphate Aldolase from Giardia Lamblia; purified Giardia FBPA; Potency, µM (top dose mostly 59.6 µM), inactives show at the highest dose activity, negative = inhibition, actives largely listed as inhibitors; 290,000 tested, 0.71% active; AID 2451, 2010; note: potency is the fitted concentration of half-maximal effect; % is set by controls: 0 for no effect and ±100 for the full control effect; nearly all actives have a fitted effect of over 55% in size
# Target sequence (A8B2U2 whole entry, looked up): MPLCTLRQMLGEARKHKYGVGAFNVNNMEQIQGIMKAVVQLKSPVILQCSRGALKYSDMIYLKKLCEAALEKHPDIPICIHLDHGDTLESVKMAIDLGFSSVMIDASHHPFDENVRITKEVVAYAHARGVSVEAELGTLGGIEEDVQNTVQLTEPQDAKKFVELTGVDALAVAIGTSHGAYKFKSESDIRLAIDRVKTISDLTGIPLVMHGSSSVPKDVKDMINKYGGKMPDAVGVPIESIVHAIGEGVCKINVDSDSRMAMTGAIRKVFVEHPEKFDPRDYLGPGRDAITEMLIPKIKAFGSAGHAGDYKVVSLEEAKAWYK
#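 40 nM FBPA preincubated 10 min at RT with compound (up to 57.5 uM final), then substrate plus GAPDH/TPI/NAD/arsenate coupling and diaphorase/resazurin added. Fluorescence read after 20 min at RT, 525/598 nm.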
# Cycloheximide cs: Cycloheximide Counterscreen for Small Molecule Inhibitors of Shiga Toxin | cell reporter, cycloheximide protein synthesis inhibition counterscreen | max response, % | 300,000 tested, 12% active | AID 2314, 2010; in the data active = max response mostly above about 13%, no sharp cut-off; inactive = mostly below about 14%; note: read at 38.3 µM for the half of the compounds with a filed dose; 0% is about no effect
# LmPK inhibitor: qHTS Assay for Inhibitors of Leishmania Mexicana Pyruvate Kinase (LmPK) | Potency, µM (titrated, usually from 57.5 µM), for the others: top-dose activity change, negative = inhibition, hits mostly inhibitors | purified LmPK, Kinase-Glo ATP luminescence, 1 h | 290,000 tested, 0.37% active | AID 1721, 2009; note: potency is the fitted concentration of half-maximal effect; % is set by controls: 0 for no effect and ±100 for the full control effect
#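 qHTS format; LmPK 0.1 nM; substrates PEP 0.5 mM and ADP 0.1 mM. One-hour room-temperature incubation, then coupled luciferase luminescence; 0.5 nM enzyme wells mark activation.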
# Shiga toxin inh: A qHTS for Small Molecule Inhibitors of Shiga Toxin; inhibition, % at 38.7 µM; 290,000 tested, 9.2% active; Vero cells, Shiga toxin protein synthesis inhibition reporter; AID 2315, 2010; in the data active = inhibition mostly above about 28%, no sharp cut-off; inactive = mostly below about 43%; note: 0% is about no effect
# NS1 function inh: qHTS Assay for Inhibitors of Influenza NS1 Protein Function | 270,000 tested, 0.4% active | AID 2326, 2010 | Potency, µM (top dose mostly 46.1 µM), inactives show at the top dose activity, positive = more growth; calls by dose curve; note: potency is the fitted concentration of half-maximal effect; actives are rising curves; nearly all actives have a fitted effect of over 50% in size
#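 Recovery from NS1-induced slow growth read by OD600 in budding yeast switched to galactose assay medium (pH 6.0, -URA) at 1:100 dilution. Compound 23 nl per well; the matching strain lacking NS1 serves as control.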
# * = called active by the depositor; i = inactive; ? = inconclusive; / = not tested or not shown; [ ] = another dose, or the depositor's remark. A selection: hits, their analogues and other compounds. The true share with any hit is near 14%. Unless noted, calls come from the whole dose curve; as a rule, active = well fitted curve in the direction sought with a large enough effect; inconclusive = small, poorly fitted or top-dose-only effect, or another doubt; inactive = no such curve, though single readings can be large; an effect the other way counts as inactive or inconclusive.
SMILES,Giardia FBPA inh,Cycloheximide cs,LmPK inhibitor,Shiga toxin inh,NS1 function inh
O=C(NCCc1ccccn1)c1ccc(OC2CCN(Cc3ccccn3)CC2)cc1,/,83.1*,-3.1%,64.1*,6.2%
Cc1noc(C)c1C(=O)N1CCC2(CCN(Cc3ccncc3)CC2)CC1,-0.2%,/,/,/,/
N#C/C(=C(/O)COC(=O)c1ccccc1O)c1nc2ccccc2s1,6.9%,7.9,-2.2%,28.1,6.1%
O=S(=O)(O)c1cc(O)c2c(N=Cc3ccccc3O)cc(S(=O)(=O)O)cc2c1,/,/,/,/,-0.3%
Cc1c(/C=C/C(=O)c2ccc(O)cc2)cnn1C,-25.9%,19.2*,-16.4%,48.7*,-0.1%
COc1cccc(CN2CC(C(=O)N(C)Cc3[nH]c4ccccc4c3C)CCC2=O)c1 (centres undefined),16.8%,-1.1,7.3%,-1.4,0.7%
CC(=O)Nc1ccc(OCc2cccc([N+](=O)[O-])c2)cc1,-1.5%,28.9*,-4.6%,81.8*,-2.4%
COc1ccc(Nc2nc(CC(C)=O)ns2)cc1,-4.8%,27.4*,-0.3%,68.3*,-4.8%
COc1ccc2nc(N3CCCC3)c(C#N)cc2c1,-6.9%,16.3,1.0%,22.0,-15.5%
O=c1c2cc(NC(=S)NCc3cccnc3)ccc2nc2n1CCCCC2,-12.1%,22.5*,-5.7%,69.3,14.4%
Cc1ccc(/C=N/NC(=O)c2ccncc2)cc1,-2.3%,22.4*,-8.0%,46.9,?
CCCCCCn1c(C(C)NC(=O)c2ccco2)nc2ccccc21 (centres undefined),1.5%,11.5*,1.5%,4.9,-81.7%
Cc1ccc(C(=O)NCCc2csc(-c3cccnc3)n2)cc1,2.9%,20.0*,-1.7%,66.6*,-3.6%
CCCCNC(=S)N/N=C/c1ccccc1F,1.1%,15.9*,3.6%,19.3,-4.9%
O=C(c1noc2c1CSc1ccccc1-2)N1CCN(c2ccc(Cl)cc2)CC1,-1.3%,-2.0,11.3%,19.1,12.1%
CCc1ccc2oc(C(=O)NCc3ccc(S(N)(=O)=O)cc3)c(C)c2c1,-5.0%,0.9,0.1%,17.6,-1.2%
Cc1ccc(NC(=O)CCn2nnc3ccccc32)c(C)c1,-8.1%,-2.6,4.5%,-10.4,-2.0%
C#CCCCO/N=C1/C[C@@H](O)[C@@H](O)[C@@H]2[C@@H]3C(=O)N(C(C)(C)C)C(=O)[C@H]3CC[C@@H]12,2.6%[12.9 µM],/,/,/,/
COc1ccc(C)cc1NC(=O)CC1COc2ccccc2O1 (centres undefined),-2.0%,4.2,1.0%,1.4,-14.7%
O=C(Cc1ccccc1)Nc1ccc(NC(=O)c2ccco2)cc1,-3.8%,18.0*,0.3%,51.2*,-27.4%
O=C1C2C3C=CC(CC3)C2C(=O)N1/N=C/c1ccccc1O (centres undefined),-2.7%,20.0*,-2.7%,27.5,-13.6%
Cc1cc(C(=O)Nc2ccccc2)c(C)o1,-1.5%,7.2,3.9%,-2.0,-114.7%
Cc1ccc2oc(-c3ccc(C)c(NC(=O)Cc4cccs4)c3)nc2c1,0.0%,4.1,6.3%,8.8,0.5%
Cc1ccc(-c2nnc3sc(CCc4ccccc4)nn23)cc1,0.2%,18.7*,-1.2%,47.5*,-43.9%
COc1cc(/C=N/NC(=O)CN2CCCCC2)ccc1OCc1ccc(Br)cc1,2.0%,12.4*,5.1%,-1.8,9.0%
SMILES,Giardia FBPA inh,Cycloheximide cs,LmPK inhibitor,Shiga toxin inh,NS1 function inh
COc1ccccc1NC(=O)c1ccc[n+]([O-])c1,4.3%,-3.3,-0.2%,6.8,4.5%
C[C@H](O)C(N)C(=O)O (some centres undefined),0.4%,-3.9,/,-8.7,/
CC1=CC=CC2=NC(=O)CC(C)(C(=O)N(CC(=O)NC3CCCC3)c3ccc(F)cc3)N12 (centres undefined),/,-6.5,-1.2%,-8.0,-0.6%
Cc1ccc(SC[C@H](c2ccccc2)N2CCN(CC(C)C)CCC2=O)cc1,7.0%,18.7,3.6%,11.2,7.4%
CCNc1ncc2nc(CCc3ccccc3)c(=O)n(-c3ccccc3)c2n1,-10.7%,/,/,/,/
CCNC(=S)Nc1cccc([N+](=O)[O-])c1,0.1%,-3.1,-0.7%,-1.0,-10.3%
O=C(N/N=C/C(Br)=C/c1ccccc1)c1cccnc1,0.0%,37.8*,-14.1%,65.9*,-45.7%
O=C1C=CC(=O)c2c(O)c(Cl)c(Cl)c(O)c21,12.6µM*,/,/,/,/
Cc1ccc(O)c(NC(=O)CCC2CCCCC2)c1,3.5%,34.5*,-7.8%,138.1*,-36.9%
CC1CCN(CC(=O)c2ccccc2Cl)CC1,2.4%,13.8,-2.3%,31.0*,7.7%
Cc1nc2ccccn2c1C(=O)NN,-9.9%,-0.7,3.2%,-4.2,-8.4%
O=C1c2oc3ccccc3c(=O)c2C(c2cccs2)N1CCCN1CCOCC1 (centres undefined),-12.2%,11.3,0.5%,-2.1,-5.5%
COc1ccc(Cc2nc3ccc(C(=O)NCC(C)(C)OC)cc3o2)cc1,-5.3%,34.0*,1.0%,96.0*,-13.4%
Cc1ccc(-c2csc(NC(=O)Cc3ccc(F)cc3)n2)o1,-18.7%,14.6*,2.7%,36.9,/
COc1cccc2cc(C(=O)N3CCCCCCC3)c(=O)oc12,-13.5%,31.7*,1.5%,43.8*,16.2%
Cc1c(/C=N/NC(=O)C2(O)c3ccccc3-c3ccccc32)cnn1C,4.2%,-1.8,-0.3%,8.5,24.5%
Cc1ccc(C(C)C)c(OCc2nn(CC(=O)c3ccc(Cl)cc3)c3[n+]2CCCCC3)c1,7.2%,-6.2,0.1%,-11.9,/
Cc1ccccc1-n1c(C)cc(/C=C(\C#N)C(=O)NCC2CCCO2)c1C (centres undefined),-6.9%,65.1*,4.9%,122.6*,-7.6%
CC(=O)Oc1c(C)cc(Cl)cc1C(=O)Nc1ccc([N+](=O)[O-])cc1Cl,3.2%,74.2*,-1.4%,128.3*,-65.2%
C[C@@H]1C(=O)O[C@H]2[C@@H](O)[C@@]34[C@H]5CC(C(C)(C)C)[C@]36[C@@H](OC(=O)[C@@H]6O)O[C@@]4(C(=O)O5)[C@@]12O (some centres undefined),5.9%,/,/,/,/
CNC(=O)C1(C(F)(F)F)C/C(=C/CCO)CCCO1 (centres undefined),-0.6%,0.8,/,0.4,/
Brc1ccccc1/C=N/N1CCCCC1,0.9%,4.5,-2.5%,-3.8,11.9%
C/C(=N\NC(=O)c1ccco1)c1ccc(NC(=O)c2cccs2)cc1,0.2%,64.2*,-1.8%,129.5*,-9.0%
COc1ccc(-c2cc(C(=O)N3CCC4(CC3)OCCO4)c3ccccc3n2)cc1,/,24.9*,1.1%,38.7,-34.1%
COc1ccc(C2/C=C\CN(C(=O)OCC3c4ccccc4-c4ccccc43)CC(=O)N2Cc2cccc(F)c2)cc1 (centres undefined),-6.5%,8.2,/,i,/
COc1cc2c(cc1OC)C(c1ccccc1O)NCC2 (centres undefined),5.1%,2.2,-0.3%,-8.9,3.5%
Cc1cc(C)cc(C(=O)Nc2ccc(NC(=O)c3cccs3)cc2)c1,-6.1%,-1.1,1.7%,10.4,-1.7%

# Source: PubChem BioAssay
